Experimental findings from the supplement of paper PMC9262897, “Low-cost anti-mycobacterial drug discovery using engineered E. coli” (Nature Communications, 2022) are described below.

SMILES strings stand for the structures. Structures can show the parent of a compound that is named as a salt. ± gives the standard deviation of the averaged measurements.

Common to all, as to test: growth (OD600 after 10 h); higher = more growth (less inhibition)
Assay [1] deals with E. coli TESEC Alr+ wild-type control. The following applies: compound 0.1 mM; raw OD600 reference: median of DMSO wells 0.241, cell-free background 0.041. How it is done:
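TESEC Mtb Alr E. coli, or the Alr+ wild-type control, in 384-well plates with Prestwick library compounds at 0.1 mM and 1% DMSO, across arabinose induction levels of 1E3 to 1E7 nM. Growth is read as OD600 after 10 h at 37 °C in triplicate biological replicates.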

The test system of the next assay is E. coli TESEC Mtb Asd. The following applies: compound 0.1 mM. How it is done:
(§1)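 TESEC E. coli strains in which the native enzyme is deleted and replaced by arabinose-inducible Mtb Asd, DapB, CysH or TrpD, each grown in its selective medium. Strains were screened against the Prestwick library at 0.1 mM and 1% DMSO in 384-well format at low and high arabinose induction. Growth is read as OD600 after 10 h in triplicate.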

The test system of another assay is E. coli TESEC Mtb DapB. Particulars: compound 0.1 mM. How it is done: as §1
Another assay concerns E. coli TESEC Mtb Alr. The following applies: compound 0.1 mM. How it is done: (§2)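 TESEC Mtb Alr E. coli (ΔaraC ΔtolC ΔentC Δalr ΔdadX, arabinose-inducible Mtb Alr) or the Alr+ wild-type control strain, grown in defined M9-fructose medium without D-alanine in 96-well plates with Prestwick library compounds at 0.1 mM and 1% DMSO. Low Alr induction is 0.1 µM arabinose and high induction is 10 mM arabinose.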

The subject of assay [2] is E. coli TESEC Alr+ wild-type control. The following applies: compound 0.1 mM; raw OD600 reference: median of DMSO wells 0.49, cell-free background 0.052. How it is done:
as §2

Where [3] appears, read: arabinose induction (level): High, raw OD600 reference: median of DMSO wells 0.331, cell-free background 0.041.
[4] abbreviates: arabinose induction (level): Low, raw OD600 reference: median of DMSO wells 0.417, cell-free background 0.041.
Where [5] appears, read: arabinose induction (level): High, raw OD600 reference: median of DMSO wells […], cell-free background 0.041.
Setting [6] is: arabinose induction (level): Low, raw OD600 reference: median of DMSO wells 0.227, cell-free background 0.041.
Where [7] appears, read: arabinose 100 nM, raw OD600 reference: median of DMSO wells 0.413, cell-free background 0.052.
The mark [8] stands for this setting: arabinose 10000000 nM, raw OD600 reference: median of DMSO wells […], cell-free background 0.052.

In the case of `CC(=O)CC(c1ccc([N+](=O)[O-])cc1)c1c(O)c2ccccc2oc1=O` (stereo not drawn) [Acenocoumarol], the growth came out at 0.244 ± 0.0011 in assay [1]; 0.26 ± 0.023 in the assay with E. coli TESEC Mtb Asd (setting [3]); 0.293 ± 0.051 in the assay on E. coli TESEC Mtb Asd (setting [4]); 0.175 ± 0.015 with E. coli TESEC Mtb DapB (setting [5]); 0.189 ± 0.0085 in the assay on E. coli TESEC Mtb DapB (setting [6]); 0.395 ± 0.011 in the assay on E. coli TESEC Mtb Alr (setting [7]). Further, in the assay on E. coli TESEC Mtb Alr (setting [8]), the growth was 0.323 ± 0.024.

As to `C[C@H](Cc1cc2c(c(C(N)=O)c1)N(CCCO)CC2)NCCOc1ccccc1OCC(F)(F)F` [Silodosin], the growth in assay [1] was determined as 0.1773 ± 0.001; in the assay with E. coli TESEC Mtb Asd (setting [3]) it was 0.302 ± 0.092; in the assay on E. coli TESEC Mtb Asd (setting [4]) it was 0.474 ± 0.012; in the assay on E. coli TESEC Mtb Alr (setting [7]), 0.407 ± 0.011; with E. coli TESEC Mtb Alr (setting [8]), 0.329 ± 0.018.

Consider `CN(c1nccc(=O)[nH]1)C1CCN(c2nc3ccccc3n2Cc2ccc(F)cc2)CC1` [Mizolastine], for which the growth in assay [1] is 0.18 ± 0.016; with E. coli TESEC Mtb Asd (setting [3]) it was 0.177 ± 0.0092; in the assay with E. coli TESEC Mtb Asd (setting [4]) it was 0.293 ± 0.036; in the assay on E. coli TESEC Mtb DapB (setting [5]), 0.2 ± 0.039; in the assay on E. coli TESEC Mtb DapB (setting [6]) it was 0.174 ± 0.012; in assay [2] it was 0.426 ± 0.018. Besides, the values for the growth in the assay on E. coli TESEC Mtb Alr (setting [7]) and with E. coli TESEC Mtb Alr (setting [8]) were 0.406 ± 0.0081 and 0.162 ± 0.026, respectively.

As for `COc1cc([C@@H]2c3cc4c(cc3[C@@H](O[C@@H]3O[C@@H]5CO[C@@H](C)O[C@H]5[C@H](O)[C@H]3O)[C@H]3COC(=O)[C@H]23)OCO4)cc(OC)c1O` [Etoposide], the growth in assay [1] was determined as 0.0715 ± 0.0031; in the assay on E. coli TESEC Mtb Asd (setting [3]), 0.112 ± 0.015; with E. coli TESEC Mtb Asd (setting [4]) it was 0.0831 ± 0.013; in the assay with E. coli TESEC Mtb DapB (setting [5]), 0.113 ± 0.0098; in the assay on E. coli TESEC Mtb DapB (setting [6]), 0.0846 ± 0.011; in the assay with E. coli TESEC Mtb Alr (setting [7]) it was 0.129 ± 0.02. Moreover, the growth in the assay with E. coli TESEC Mtb Alr (setting [8]) stood at 0.0985 ± 0.018.

As for `CN1CC2c3ccccc3Oc3ccc(Cl)cc3C2C1` (stereo not drawn) [Asenapine maleate], the growth in assay [1] was found to be 0.184 ± 0.004; in the assay with E. coli TESEC Mtb Asd (setting [3]), 0.229 ± 0.031; in the assay with E. coli TESEC Mtb Asd (setting [4]) it was 0.295 ± 0.017; with E. coli TESEC Mtb DapB (setting [5]) it was 0.213 ± 0.0042; with E. coli TESEC Mtb DapB (setting [6]), 0.254 ± 0.026; in assay [2] it was 0.44 ± 0.01. Moreover, the growth in the assay with E. coli TESEC Mtb Alr (setting [7]) is 0.417 ± 0.0072; in the assay with E. coli TESEC Mtb Alr (setting [8]), 0.266 ± 0.0045.

Take `N#Cc1cc(NC(=O)C(=O)O)c(Cl)c(NC(=O)C(=O)O)c1` [Lodoxamide]: the growth was 0.264 ± 0.0031 in assay [1]; 0.228 ± 0.029 in the assay on E. coli TESEC Mtb Asd (setting [3]); 0.366 ± 0.035 with E. coli TESEC Mtb Asd (setting [4]); 0.579 ± 0.069 in assay [2]; 0.404 ± 0.014 with E. coli TESEC Mtb Alr (setting [7]); 0.348 ± 0.024 in the assay with E. coli TESEC Mtb Alr (setting [8]).

As for `O=S(=O)(O)c1cc(O)ccc1O` [Ethamsylate], the growth in assay [1] came out at 0.252 ± 0.0066; with E. coli TESEC Mtb Asd (setting [3]) it was 0.211 ± 0.034; in the assay with E. coli TESEC Mtb Asd (setting [4]), 0.391 ± 0.0046; in the assay on E. coli TESEC Mtb DapB (setting [5]), 0.191 ± 0.013; in the assay on E. coli TESEC Mtb DapB (setting [6]) it was 0.244 ± 0.025; in the assay with E. coli TESEC Mtb Alr (setting [7]), 0.41 ± 0.015. For the same compound, the growth with E. coli TESEC Mtb Alr (setting [8]) was determined as 0.344 ± 0.022.

As for `Cc1ccnc2c1NC(=O)c1cccnc1N2C1CC1` [Nevirapine], the growth in assay [1] was 0.233 ± 0.0085; in the assay on E. coli TESEC Mtb Asd (setting [3]) it was 0.399 ± 0.051; in the assay on E. coli TESEC Mtb Asd (setting [4]), 0.391 ± 0.053; with E. coli TESEC Mtb DapB (setting [5]), 0.209 ± 0.012; in the assay with E. coli TESEC Mtb DapB (setting [6]), 0.243 ± 0.0097; in assay [2], 0.507 ± 0.057. Besides, the growth was 0.402 ± 0.014 in the assay with E. coli TESEC Mtb Alr (setting [7]) and 0.343 ± 0.011 with E. coli TESEC Mtb Alr (setting [8]).

With `COCCCOc1ccnc(C[S+]([O-])c2nc3ccccc3[nH]2)c1C` (stereo not drawn) [Rabeprazole Sodium salt], the growth in assay [1] stood at 0.186 ± 0.0019; in the assay with E. coli TESEC Mtb Asd (setting [3]), 0.423 ± 0.028; in the assay with E. coli TESEC Mtb Asd (setting [4]), 0.371 ± 0.01; in the assay on E. coli TESEC Mtb Alr (setting [7]), 0.357 ± 0.011; in the assay with E. coli TESEC Mtb Alr (setting [8]) it was 0.152 ± 0.035.

Consider `CN1CCN(c2c(F)cc3c(=O)c(C(=O)O)cn(CCF)c3c2F)CC1` [Fleroxacin], for which the growth in assay [1] was found to be 0.0517 ± 0.002; in the assay with E. coli TESEC Mtb Asd (setting [3]) it was 0.0848 ± 0.0081; in the assay with E. coli TESEC Mtb Asd (setting [4]), 0.0766 ± 0.014; with E. coli TESEC Mtb DapB (setting [5]), 0.0682 ± 0.001; in the assay with E. coli TESEC Mtb DapB (setting [6]) it was 0.0599 ± 0.003; in the assay with E. coli TESEC Mtb Alr (setting [7]) it was 0.0555 ± 0.0013. In the assay with E. coli TESEC Mtb Alr (setting [8]), this compound gave a growth of 0.05217 ± 5.8e-05.

Turning to `CC(=O)O[C@]1(C(C)=O)CC[C@H]2[C@@H]3C=C(Cl)C4=CC(=O)[C@@H]5C[C@@H]5[C@]4(C)[C@H]3CC[C@@]21C` [Cyproterone acetate], the growth in assay [1] came out at 0.1672 ± 0.001; in the assay on E. coli TESEC Mtb Asd (setting [3]), 0.111 ± 0.041; in the assay with E. coli TESEC Mtb Asd (setting [4]), 0.109 ± 0.0055; in assay [2], 0.355 ± 0.17; with E. coli TESEC Mtb Alr (setting [7]) it was 0.385 ± 0.035; with E. coli TESEC Mtb Alr (setting [8]), 0.0934 ± 0.024.

In the case of `COC(=O)C1=C(C#N)NC(C)=C(C(=O)OC(C)C)C1c1cccc([N+](=O)[O-])c1` (stereo not drawn) [Nilvadipine], the growth in assay [1] is 0.148 ± 0.0031; in the assay with E. coli TESEC Mtb Asd (setting [3]), 0.16 ± 0.0063; in the assay on E. coli TESEC Mtb Asd (setting [4]), 0.325 ± 0.029; in assay [2], 0.212 ± 0.16; in the assay with E. coli TESEC Mtb Alr (setting [7]) it was 0.429 ± 0.0067; in the assay with E. coli TESEC Mtb Alr (setting [8]) it was 0.06 ± 0.0039.

Turning to `Nc1cc(C(Cl)=C(Cl)Cl)c(S(N)(=O)=O)cc1S(N)(=O)=O` [Clorsulon], the growth was 0.224 ± 0.0038 in assay [1]; 0.283 ± 0.025 with E. coli TESEC Mtb Asd (setting [3]); 0.3101 ± 0.0016 in the assay on E. coli TESEC Mtb Asd (setting [4]); 0.216 ± 0.014 in the assay with E. coli TESEC Mtb DapB (setting [5]); 0.248 ± 0.016 with E. coli TESEC Mtb DapB (setting [6]); 0.53 ± 0.0087 in assay [2]. For the same compound, the results for the growth with E. coli TESEC Mtb Alr (setting [7]) and in the assay on E. coli TESEC Mtb Alr (setting [8]) were 0.414 ± 0.011 and 0.335 ± 0.025, respectively.
